mcGAS lum – mouse cGAS inhibition by luminescence | recombinant cGAS, Kinase-Glo ATP depletion luminescence | inhibition, % at 12.5 µM | 160,000 compounds, 0.15% hits | AID 1259399;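 also: 0% = negative control wells and 100% = reference inhibitor with no enzyme activity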
hcGAS inh – inhibitors of human cGAS | Q8N884 | recombinant h-cGAS, ATP depletion, Kinase-Glo luminescence | inhibition, % at 12.5 µM | 290,000 compounds, 0.081% hits | AID 1259398;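 also: 0% = vehicle reaction and 100% = reaction without DNA for no activity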
Target sequence (Q8N884 whole entry, looked up): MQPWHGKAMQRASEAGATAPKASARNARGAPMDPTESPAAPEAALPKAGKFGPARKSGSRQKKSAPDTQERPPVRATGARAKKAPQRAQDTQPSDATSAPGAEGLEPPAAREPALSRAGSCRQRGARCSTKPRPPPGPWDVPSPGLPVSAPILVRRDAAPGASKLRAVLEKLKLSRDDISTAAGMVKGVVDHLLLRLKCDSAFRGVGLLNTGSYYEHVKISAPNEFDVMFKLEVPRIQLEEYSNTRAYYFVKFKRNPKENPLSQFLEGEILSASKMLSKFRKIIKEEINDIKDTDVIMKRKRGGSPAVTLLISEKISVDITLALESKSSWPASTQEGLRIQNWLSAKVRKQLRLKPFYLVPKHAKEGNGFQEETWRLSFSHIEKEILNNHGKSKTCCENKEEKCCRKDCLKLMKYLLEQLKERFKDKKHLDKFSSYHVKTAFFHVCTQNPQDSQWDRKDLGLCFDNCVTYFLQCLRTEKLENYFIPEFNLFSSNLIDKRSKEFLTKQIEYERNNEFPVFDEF
NPYLR7 ag – mosquito NPYLR7 agonism; AID 1259423; HEK293T NPYLR7/Galpha15, GCaMP6s calcium fluorescence; 270,000 compounds, 0.15% hits; activation, % at 10 µM; in the data active = activation above about 40%;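 also: 0% = vehicle and 100% = reference agonist at the receptor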
An asterisk follows results filed as active; / = no result shown; ! = not confirmed by another sample. Rows were chosen to be rich in hits. Some 0.24% of all compounds tested hit in one or more screens of this group. Rule as the data show it, unless noted: active = inhibition above about 40%; inactive = the rest.

SMILES | mcGAS lum | hcGAS inh | NPYLR7 ag
CC(=O)Nc1sc2c(c1-c1nc3ccccc3s1)CCN(Cc1ccccc1)C2 | -6.6 | -3.3 | 196.8*
CCOC(=O)c1[nH]c2c([N+](=O)[O-])cc(C)cc2c1CCN1C(=O)c2ccccc2C1=O | -7.4 | 4.1 | 4.5
CCOCCOc1nc(-c2ccccc2C)n(-c2ccc(NC(=O)CCCCl)cc2)n1 | 0.4 | 1.9 | -0.9
O=C(O)C1(C(=O)O)CCC1.[NH2-].[NH2-].[Pt+2] | -3.8 | -0.5 | 2.5
O=S(=O)(c1ccccc1)c1cnc2ccccc2c1Nc1ccccc1 | -3.9 | -4.6 | 2.7
Oc1cc(O)c2c(c1)O[C@H](c1cc(O)c(O)c(O)c1)[C@H](O)C2 | 24.7 | 79.4* | /
Nc1ccc(-c2nc3cc(N)cc(Cl)c3o2)cc1 | -3.2 | -3.3 | 118.3*
COCCN(CC(=O)N(CCc1c[nH]c2ccccc12)Cc1ccc(F)cc1)C(=O)Nc1ccc(OC)cc1 | -4.5 | -7.8 | 14.9
CC(=O)NN1C(=O)/C(=C\c2ccc(O)cc2)SC1=S | -8.4 | -7.7 | 81.0*
O=C1/C(=C/c2cc3cc(Br)ccc3o2)Oc2c1ccc(O)c2CN1CCOCC1 | -4.3 | -3.5 | 28.1
Cc1nc2nc(-c3cc(Cl)ccc3O)cc(C(=O)O)c2[nH]1 | 51.3* | 9.0 | -1.6
CC(=O)C1=NN(c2ccccc2)C2C(=O)N(c3ccc(Br)cc3)C(=O)C12 (centres undefined) | -2.6 | -0.1 | 5.3
CNC(=O)c1sc(C2(NC(=O)c3ccccc3)CCCC2)nc1C | -14.6 | -16.7 | 7.2
CCN1c2ccccc2Sc2cc(C=O)ccc21 | / | -0.5 | 8.0
Cc1oc(-c2cccc(NC(=O)CC(C)C)c2)nc1CNC(=O)Cc1cc(F)cc(F)c1 | -7.6 | -7.0 | 56.5*
CC(C)C1CN(Cc2c[nH]c(=O)[nH]c2=O)CCCN1CC1CC1 (centres undefined) | -8.0 | -16.1 | /
O=C(c1ccc(C(F)(F)F)[nH]c1=O)N1CCN(c2nccs2)CC1 | / | 4.3 | 3.4
CN1CCN(C(=O)/C=C/c2ccc(Cl)cc2Cl)CC1 | -5.5 | -1.6 | -3.4
Cc1ccc(C=C(C#N)S(=O)(=O)c2ccc(Br)cc2)o1 | / | -6.3 | 4.7
CCOC(=O)CCC(=O)N1CCN(C(=O)c2cc3ccoc3n2Cc2ccc(C)cc2)CC1C (centres undefined) | -2.9 | -3.8 | 8.2
Nc1ccc(O)c(C(=O)O)c1 | / | -3.6 | -7.3
N#CC(C#N)=C1C=C2CC(=NCc3ccccc3)CCC2CC1 (centres undefined) | / | -3.5 | 35.9
COc1cccc2c1C(=O)c1c(O)c3c(c(O)c1C2=O)C[C@@](O)(C(=O)CO)C[C@@H]3O[C@H]1C[C@H](N)[C@H](O)[C@H](C)O1 | / | 58.3* | -13.0
N#CC=CN1CCc2ccccc2C1 | / | -2.6 | 0.9
Cc1cc(C)c(-c2c(-c3ccccc3)ncn2CC2(O)CCN(C)CC2)c(C)c1 | -13.4 | -5.1 | -5.0
SMILES | mcGAS lum | hcGAS inh | NPYLR7 ag
COc1ccc(N(C2C=CS(=O)(=O)C2)S(=O)(=O)c2ccc(F)cc2)cc1 (centres undefined) | / | -2.9 | 4.5
CC(C)Cn1nc(C(=O)NC2CCCC2)c2c1CCN(C(=O)[C@@H]1C[C@@H](C)NC(=S)N1)C2 | / | -6.2 | -2.2
CC1=Cc2nc3ccccc3n2C2(C(F)(F)F)OC(c3cccnc3)=NN12 (centres undefined) | / | -9.7 | -7.2
Cc1nc(CCNC(=O)c2cc(C(C)C)on2)sc1C | / | -3.8 | 0.3
CCCS(=O)(=O)Nc1ccc2c(c1)C(=O)N(CC)c1ccccc1O2 | / | -6.0 | 8.9
Cc1nn(-c2ccc(S(N)(=O)=O)cn2)c2c1CCCC2 | / | -12.1 | -2.5
CSc1ccc(C2CC(c3ccc(Cl)cc3)=Nc3ncnn32)cc1 (centres undefined) | / | -10.6 | 92.4*
COC(=O)C1=C(C)N(C)C(=O)NC1c1ccccc1F (centres undefined) | 2.7 | 3.0 | -17.0
C=CCOCC(O)CN(Cc1ccc(F)cc1)Cc1cccc(OC)c1 (centres undefined) | -3.9 | -9.8 | 22.4
CC(=O)c1c(C)[nH]c(C(=O)Nc2nc(C)cs2)c1C | / | -4.9 | 6.4
O=C1NC(=S)NC(=O)C1=Cc1ccc(-c2cc([N+](=O)[O-])ccc2O)o1 | 42.1* | 51.2* | -15.6
Cc1cc(C=C2Sc3ccccc3N2C)cc(C)[n+]1N1CCN(C)CC1 | / | 8.5 | 46.8
COc1cc(/C=C2\C(=N)N3N=CSC3=NC2=O)ccc1OC(=O)c1cccc(C)c1 | / | -3.5 | 4.3
CC1=CC(C)C(C(=O)O)C(C(=O)O)C1 (centres undefined) | -6.4 | -1.1 | 43.0*
COCCn1c(=NC(=O)c2ccn(C)n2)sc2cc(S(N)(=O)=O)ccc21 | -8.7 | -7.0 | /
COc1cccc(CNC(=O)c2oc3ccccc3c2CS(C)=O)c1 (centres undefined) | / | -7.5 | 6.7
O=c1cc(-c2ccccc2)oc2c(O)c(O)ccc12 | / | 71.5* | -1.4
O=C1CCCCCN1CP(=O)(O)CN1CCCCC1 | -4.0 | -8.2 | /
O=C(Nc1cccc(-c2nnco2)c1)C1CCCCC1 | / | -5.6 | 85.8*
O=C(O)c1ccc(Cl)s1 | / | -1.4 | 2.9
C[n+]1ccc(C=CC(=O)c2ccc3cccc4c3c2CC4)cc1 | 61.1* | -7.6 | 2.3
COc1cccc(CN2COc3ccc4c(c3C2)O/C(=C\c2ccncc2)C4=O)c1 | 11.2 | 5.0 | 66.4*
Cc1cc(C)cc(NC(=O)CSc2c[nH]c3ccccc23)c1 | / | -5.4 | 0.8
CCCC(C(=O)O)N1C(=O)/C(=C/c2ccc(O)cc2)SC1=S (centres undefined) | -3.8 | -3.7 | 79.3*
CN1C(=S)N(c2ccc3c(c2)CCC3)C(=O)/C1=C\c1ccncc1 | -3.5 | -2.0 | 41.1*
SMILES | mcGAS lum | hcGAS inh | NPYLR7 ag
CSCCC(C(=O)O)N1C(=O)/C(=C/c2ccc(O)cc2)SC1=S (centres undefined) | 0.6 | -1.8 | 74.4*
CCOC(=O)C(N=O)=C(O)c1ccccc1 | -7.1 | -5.0 | -9.4
O=C(/C=C/c1ccc(Cl)cc1Cl)n1cccn1 | 43.7* | 4.0 | -10.4
O=C(O)c1ccc2c(c1)C1C=CCC1C(c1ccc(Br)cc1)N2 (centres undefined) | 100.3* | 76.7* | -7.2
CC(C)NC[C@H](O)c1ccc(O)c(O)c1 | -4.6 | -6.9 | 85.3*!
CCCn1c2c(c(=O)n(C)c1=O)C(=O)C(=Cc1ccc(N(C)C)cc1)N2 | -5.4 | -2.2 | 259.1*
COc1ccc(/C=C2\SC(=S)N(C(CCSC)C(=O)O)C2=O)cc1OC (centres undefined) | -3.3 | -8.4 | -2.4
CC(C)C(C(=O)O)N1C(=O)/C(=C/c2ccc(N(C)C)cc2)SC1=S (centres undefined) | -6.9 | -3.1 | 54.2*
Cc1ccn2c(NC(=O)Cc3ccccc3)c(-c3cc(F)ccc3F)nc2c1 | -6.2 | -7.1 | -5.1
COc1cc(C=CC(=O)c2ccc(F)cc2)ccc1OC(F)F | / | 1.4 | -9.5
COc1ccc(S(=O)(=O)Oc2cccc(CN(C(=O)Nc3ccccc3OC)C3CC3)c2)cc1 | 41.5* | -2.4 | -4.1
NC(=O)NN=Cc1cc(Br)cc(Br)c1O | / | 7.9 | 0.7
